# Source: PubChem BioAssay AID2401 (Southern Research Specialized Biocontainment Screening …, 2010)
# In all, about 2,200 compounds went through this assay and about 530 (24%) were called active. These entries were drawn from the full list. Entries with a potency or affinity are not part of this list. A number with no mark means an inactive call.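 How the source made its calls: active means inhibition above a set limit at one or more concentrations of the dose series; inactive means inhibition under that limit at every dose.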
# Experiment: nmpC-GFP reporter counter-screen in S. Typhimurium, dose response, counter-screen for PhoP regulon inhibitor project, Salmonella Typhimurium, GFP fluorescence (AID 2401);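 further: S. typhimurium with Mg-insensitive nmpC-GFP reporter grown at 10 µM Mg2+; drop in reporter fluorescence reflects general culture growth inhibition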
# Conditions: 4 h; series mostly up to 150 µM; inhibition: at the top concentration
row,SMILES,inhibition
1,CC(C)(C)c1ccc(-c2n[nH]c(=S)n2/N=C/c2ccncc2)cc1,0.52%
2,COc1cccc(NC(=S)N/N=C2\CC(C)(C)Oc3ccc(O)cc32)c1,-12%
3,N#CC(C#N)=c1ccc2c(c1)NC1(CCCCC1)N=2,30.4%
4,O=S1(=O)C=CC(Nc2ccccc2)C1 (stereo not drawn),2.14%
5,Brc1ccc(-c2cnc3n2CCCC3)cc1,1.27%
6,O=C(Nc1nccs1)c1cc(-c2ccco2)nc2ccccc12,19.2%
7,COc1ccccc1-c1cc(C(=O)Nc2cc(C)nn2-c2ccccc2)no1,-9.01%
8,CCCOC(=O)C(C)n1cnc2sc(C)c(C)c2c1=O (stereo not drawn),-22.4%
9,COc1cc(C)nc(Nc2nc(C)c(C(C)=O)s2)n1,-27.4%
10,O=C(CSc1nnc(-c2cccs2)n1-c1ccccc1)NCc1ccc2c(c1)OCO2,-11.6%
11,O=C(CCN1C(=O)c2ccccc2C1=O)Nc1ccc(-c2cn3ccsc3n2)cc1,-11.9%
12,Cc1cccc(C)c1NC(=O)CSc1nnc(NC(=O)CN2CCOCC2)s1,-25.4%
13,C(=N\N1CCN(C2c3ccccc3-c3ccccc32)CC1)/c1cccs1,-18.1%
14,Cc1ccc(N=Nc2ccc(O)c(/C=N\NC(=O)c3ccc(N)cc3)c2)cc1C,-8.25%
15,C/C(=N\NC(=O)C1CC1c1ccccc1)c1cccc([N+](=O)[O-])c1 (stereo not drawn),5.2%
16,COc1cc([N+](=O)[O-])ccc1NC(=O)CN(C)C,-22.9%
17,Nc1nnc(CC(=O)N/N=C\c2cc([N+](=O)[O-])ccc2O)s1,4.52%

row,SMILES,inhibition
1,Cc1cc(/C=N/NC(=O)c2cccc([N+](=O)[O-])c2)c(C)n1-c1ccc(Cl)cc1Cl,37.6%
2,O=C(N/N=C/C1C(c2ccccc2)C1(Cl)Cl)c1cccc(Cl)c1 (stereo not drawn),4.67%
3,O=C(N/N=C/c1ccc(Cl)cc1Cl)c1cccc(F)c1,-20.8%
4,COc1cccc(NC(=O)NCCCN2CCN(c3ccc(F)cc3)CC2)c1,12.8%
5,COc1cc(C2C(C(=O)c3ccc(C)o3)=C(O)C(=O)N2CCc2ccccc2)ccc1O (stereo not drawn),-22.6%
6,CC(C)NC(=O)CSc1nc(N)c(NC(=O)c2ccccc2F)c(=O)[nH]1,5.87%
7,Cc1ccc(Cl)cc1-c1ccc(/C=N/n2cnnc2)o1,-25.3%
8,Cc1cccc(C)c1NC(=O)CCCSc1nnc(-c2ccc(Cl)cc2)n1-c1ccccc1,-15%
9,CCCCn1c(-c2ccccc2)nc2c(=O)n(C)c(=O)[nH]c21,-16.6%
10,Cc1noc(C)c1CSc1nc2ccccc2nc1NS(=O)(=O)c1ccc(Cl)cc1,14.2%
11,O=C1NN(c2ccccc2)C(=O)/C1=C\c1coc2ccc(O)cc2c1=O,23.4%
12,C/C(=C\C(=O)c1cccnc1)Nc1ccc(O)cc1,-1.89%
13,CC(=O)Nc1ccc(OC(=O)c2cccnc2)cc1,-41%
14,Cc1ccc2occ(/C=N/O)c(=O)c2c1,5.82%
15,N/C(=N\OC(=O)Cc1ccc(Cl)cc1)c1cccnc1,7.23%
16,N/C(=N\OC(=O)COc1ccc(Cl)cc1)c1cccnc1,-0.64%
